“And” between values parts separate entries of the source, which are not always exact repeats. Identical values can stand only once. This is part of a sample that, as a whole, favours compounds with a hit. Of some 83,000 tested, about 20% had one in any assay.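 Cell lines were cultured in 96-well plates, exposed to a single compound concentration, and assessed for percent growth 48 hours later.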 The source made the active and inactive calls. How the source made its calls: active means growth percent below 10; inactive means the rest.
These molecules were tested on M14 melanoma (assay: NCI-60 one-dose screen, 48 h (100 = growth as untreated, 0 = no growth, -100 = all killed)). Conditions: 10 µM unless noted.

Row | Structure (SMILES) | growth
1 | CCOC(=O)C1=C(C)N=C2SC=C(c3ccc(F)cc3)N2[C@H]1c1cn(-c2ccccc2)nc1-c1ccc(Cl)cc1 | 98.6% (inactive)
2 | CCN(C(=O)N1CCN(c2cc3c(cc2F)c(=O)c(C(=O)O)cn3C2CC2)CC1)c1nc(-c2ccccc2)cs1 | 22.9% (inactive)
3 | O=C(/C=C/c1ccc(Cl)s1)c1ccc(Cl)s1 | 101% (inactive) and 115% (inactive)
4 | C=CCOc1ccc(/C=C2\SC(=S)N(CCc3ccc(O)cc3)C2=O)cc1 | 103% (inactive)
5 | Cc1c(CC(=O)OCCO)cc(-c2ccc(Cl)cc2)n1-c1ccccc1 | 109% (inactive)
6 | CC1(C)C(N)=Nc2cc(OCCCN3Cc4ccc(OCCc5cn(CC(=O)N6CCC(CCN7CCCC7)CC6)nn5)cc4C3)c(OCC3CC3)cc21 | 108% (inactive)
7 | O=C1OCC2=C1C(c1cccc(C(F)(F)F)c1)c1cc3c(cc1N2CCO)OCCO3 (centres undefined) | -6.89% (active)
8 | N#CC1=C(N)Oc2c(sc3c(Br)cccc23)C1c1ccccn1 (centres undefined) | 28.1% (inactive)
9 | O=C1c2cccc3cccc(c23)C(=O)N1N1C(=O)c2cccc3c(N4CCNCC4)ccc(c23)C1=O | 96.6% (inactive)
10 | O=C(Nc1ccc(F)cc1)c1cc2cc(Nc3nc(-c4ccccc4)nc4ccccc34)ccc2oc1=O | 102% (inactive)
11 | O=C1c2cc3c(cc2-c2c1c1ccc(Cl)cc1c(=O)n2CCCn1ccnc1)OCO3 | -28.6% (active)
12 | COc1ccc(C/C(C)=C(/c2ccc(OCCN3CCCC3)cc2)c2ccc(OC(=O)NCc3ccccc3)cc2)cc1 | -20.8% (active)
13 | CCCO/N=C/c1ccccn1 | 105% (inactive) and 103% (inactive)
14 | COc1ccc(-c2csc(NC(=O)CN3CCN(CCO)CC3)n2)cc1NS(=O)(=O)c1cccc2c(N(C)C)cccc12 | -73.6% (active)
15 | Cc1ccc(-c2nc3nc(-c4ccccc4)nc(N4CCN(S(=O)(=O)c5ccccc5)CC4)c3o2)cc1 | 96.7% (inactive)
16 | CCOc1nc(-c2ccccc2)cc2c(O)c(C(=O)N/N=C/c3ccc(N(C)C)cc3)[nH]c(=O)c12 | 119% (inactive)
17 | C/C(=C(\c1ccc(OCCN2CCOCC2)cc1)c1ccc(OC(=O)C2CCCCC2)cc1)c1ccc(Cl)cc1 | 87.4% (inactive)
18 | COc1ccc2c(c1)CC[C@@H]1[C@@H]2CC[C@]2(C)C3C(=CCC4C(=O)N(c5ccccc5)C(=O)C43)C[C@@H]12 (some centres undefined) | 89.4% (inactive)
19 | CC(=O)c1c(C)nc2ccccc2c1/C=C/c1cccc(C)c1 | 46.3% (inactive)
20 | CCN(CC)CC#CCOC(=O)[C@]1(C)CCC[C@]2(C)c3ccc(C(C)C)cc3CC[C@@H]12 | 87% (inactive)

Row | Structure (SMILES) | growth
21 | O=C1/C(=C/c2ccc(-c3ccccc3C(F)(F)F)o2)SC(=S)N1CCc1ccc(O)cc1 | 34.4% (inactive)
22 | COc1ccc(-c2[nH]c3ccccc3c2-c2ccc(OC)cc2)cc1 | 34.9% (inactive)
23 | O=C(CN1C(=O)S/C(=C\C(Cl)=C\c2ccccc2)C1=O)NC1C=CS(=O)(=O)C1 (centres undefined) | -49.9% (active)
24 | CCOC(=O)N(O)c1ccc(/C=C/c2ccccc2)cc1 | 66.7% (inactive) and 58.8% (inactive)
25 | COc1cc(/C=C2/C=C(c3ccc(C(C)(C)C)cc3)N(CCc3ccc(S(N)(=O)=O)cc3)C2=O)cc(OC)c1OC | 36.5% (inactive)
26 | O=[N+]([O-])c1cc(C(F)(F)F)ccc1Sc1ccc(C(F)(F)F)cc1[N+](=O)[O-] | 49% (inactive)
27 | O=C(N=Nc1c(O)[nH]c2ccccc12)Nc1ccccc1Cl | 94.7% (inactive)
28 | Nc1n[nH]c2cccc(C#Cc3cccc(NC(=O)c4ccc(N5CCOCC5)c(C(F)(F)F)c4)c3)c12 | 3.69% (active)
29 | COc1ccc(Oc2nc(Nc3ccc(N4CCOCC4)cc3)ncc2NC(=O)c2cc(OC)cc(OC)c2)cc1 | 91.4% (inactive)
30 | COc1cc(F)c(/C=C/c2cc(/C=C/c3cc(OC)c(OC)cc3F)n(-c3cc(F)cc(F)c3)n2)cc1OC | -19.5% (active)
31 | [Cu+].[NH-][C@H]1C[N-]C(=O)[C@H]([C@H]2CCN=C(N)N2)[N-]C(=O)/C(=C\NC(N)=O)[N-]C(=O)[C@H](CNC(=O)C[C@@H](N)CCCN)[N-]C(=O)[C@H](CO)[N-]C1=O | 104% (inactive)
32 | COc1cc(N=Nc2ccc(O)c3ncccc23)c2ncccc2c1 | 25.9% (inactive)
33 | O=S(=O)(O)c1ccc(N=Nc2ccc(N=Nc3cccc4ccccc34)c(S(=O)(=O)O)c2)cc1 | 99.5% (inactive)
34 | COc1ccc(-c2cc(-c3cccnc3)nc3sc4c(Cl)nnnc4c23)cc1OC | 88.6% (inactive)
35 | C=C1C(=O)O[C@@H]2[C@H]3[C@H](COC(C)=O)[C@@H](OC(C)=O)C[C@H]3C(=C)[C@@H](O)C[C@@H]12 | 87.6% (inactive)
36 | CCCn1nc(C(=O)N2CCCCC2)c2c1CCC(N1CCC(c3ccncc3)CC1)C2 (centres undefined) | 97.3% (inactive)
37 | CN1CCN(c2ccc(/C=C/C(=O)c3ccc(O)cc3)cc2)CC1 | 95.8% (inactive)
38 | CCN(c1cc(-c2ccc(CN3CCC(/C=C/S(=O)(=O)c4ccccc4)CC3)cc2)cc(C(=O)NCc2c(C)cc(C)[nH]c2=O)c1C)C1CCOCC1 | 85.1% (inactive)
39 | Cc1ccc(-c2nc3nc(-c4ccc(Cl)cc4)nc(N4CCCNCC4)c3o2)cc1 | -75.9% (active)

— PubChem BioAssay (NCI)
